Assay results as given in PubChem BioAssay (Tox21).
“And” between values parts separate entries of the source, which are not always exact repeats. Identical values can stand only once. Results filed as inconclusive are left out. Values without a mark were called inactive. The source made the active and inactive calls. Calls follow the shape of the dose curve; as a rule, active = well fitted inhibition curve with a large enough effect in the repeat runs; inconclusive = weak or mixed curves; inactive = no such curve, though single readings can be large or run the other way.

molecular target: Cytochrome P450 2C9 (Homo sapiens) (UniProt P11712); test: Cytochrome P450 Family 2 Subfamily C Member 9 (CYP2C9) small molecule antagonists: luciferase reporter qHTS assay (AID 1671198); conditions: P450-Glo CYP2C9 enzyme assay, luciferin luminescence; series mostly up to 115 µM; activity change, negative = inhibition: at the top concentration; also: nearly all actives have a fitted effect of over 50% in size
Text: U.S. Tox21 Program National Center for Advancing Translational Sciences [NCATS] U.S. Environmental Protection Agency [EPA] National Institutes of Environmental Health Sciences [NIEHS] National Toxicology Program [NTP] U.S. Food and Drug Administration [FDA] Tox21 Assay Overview: Cytochrome P450 (CYP) enzymes are membrane-bound hemeproteins that play a key role in metabolism of drugs and xenobiotics. Evaluation of the effect of chemicals on CYP isozymes is useful to minimize the adverse drug reactions and toxicities in drug development process. Tox21 chemicals were tested for their effect on CYP enzyme activities by using P450-Glo (TM) screening systems (Promega Corporation, Madison, WI). These systems provide a luminescent method containing proluciferin substrates and are converted to luciferin products by CYP isozymes. The luciferin products formed are detected with a luciferin detection reagent, and the amount of light produced is proportional to CYP activity. P450-Glo (TM) CYP2C9 screening system (Catalog. No. V9790) was used to detect the compounds that interfere in CYP2C9 activity.
Tox21 Assay Protocol Summary: Two ul of enzyme-substrate mix was dispensed into medium binding white/solid 1536-well plates (Greiner Bio-One North America Inc., Monroe, NC) using a BioRaptr Flying Reagent Dispenser (FRD, Beckman Coulter, Brea, CA). […] The assay plates were incubated at room temperature for 10 min. Then 2 ul of NADPH regeneration solution was added to each well of the assay plates using an FRD and incubated at 37C for 1 h. The reaction was stopped by adding 4 ul of detection reagent using an FRD and after 20 min incubation at room temperature the luminescence signal was measured using a ViewLux plate reader (Perkin Elmer, Shelton, CT). Data were expressed as relative luminescence units.
% is scaled to controls: 0 for no effect and ±100 for the full control effect; potency is read from the fitted curve at half-maximal effect.

Cytochrome P450 2C9 (Homo sapiens), sequence (P11712 whole entry, looked up): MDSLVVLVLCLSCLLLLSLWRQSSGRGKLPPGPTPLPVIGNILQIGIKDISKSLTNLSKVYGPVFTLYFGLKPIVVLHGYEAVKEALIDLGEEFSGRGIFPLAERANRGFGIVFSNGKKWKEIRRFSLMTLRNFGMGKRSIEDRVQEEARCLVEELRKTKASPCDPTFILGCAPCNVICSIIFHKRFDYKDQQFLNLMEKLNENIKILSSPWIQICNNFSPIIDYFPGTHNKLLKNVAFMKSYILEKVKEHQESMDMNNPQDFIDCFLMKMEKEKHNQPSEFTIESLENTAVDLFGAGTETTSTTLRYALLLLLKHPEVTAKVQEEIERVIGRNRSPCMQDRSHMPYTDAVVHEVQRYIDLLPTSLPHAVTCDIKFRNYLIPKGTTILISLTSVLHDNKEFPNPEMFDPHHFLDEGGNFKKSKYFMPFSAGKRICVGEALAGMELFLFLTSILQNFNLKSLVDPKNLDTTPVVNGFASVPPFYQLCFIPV

SMILES	Potency	activity change, negative = inhibition
Oc1ccc(C2(c3ccc(O)cc3)CCCCC2)cc1	33.7 µM (active)	–
Clc1ccc(-c2ccccc2)cc1	–	-3.09%
CC(C)[C@H](C(=O)O[C@H](C#N)c1cccc(Oc2ccccc2)c1)c1ccc(Cl)cc1	5.63 µM (active)	–
Oc1ccc2ccc3cccc4ccc1c2c34	35.6 µM (active)	–
[Cl][Sn]([c]1ccccc1)([c]1ccccc1)[c]1ccccc1	3.79 µM (active)	–
c1ccc2c(c1)OCC(C1=NCCN1)O2 (stereo not given)	–	0.979% [at 53 µM]
N#Cc1ccc(O)cc1	–	17.2%
CCC(C)(C)C(=O)OC1=C(c2ccc(Cl)cc2Cl)C(=O)OC12CCCCC2	31.7 µM (active)	–
CCOc1cc(C(C)(C)C)ccc1C1COC(c2c(F)cccc2F)=N1 (stereo not given)	12.2 µM (active)	–
C=COCCCl	–	3.25%
CC(C)(C)C(O)/C(=C\c1ccc(Cl)cc1Cl)n1cncn1 (stereo not given)	4.83 µM (active)	–
[Hg+2].[I-].[I-]	0.564 µM (active)	–
O=C(O)c1cc[c]([Hg][Cl])cc1	4.48 µM (active)	–
O=[N+]([O-])c1ccc(Oc2ccc(C(F)(F)F)cc2[N+](=O)[O-])cc1	25.2 µM (active)	–
CC(=O)/C=C/c1ccc2c(c1)OCO2	8.01 µM (active)	–
N#C/C=C/c1ccccc1	–	-4.43%
BrC(Br)Br	–	-10.5%
CN(C)c1ccc(N=Nc2ccccc2)cc1	15.9 µM (active)	–
COc1ccc(/C(=C/C(=O)N2CCOCC2)c2ccc(Cl)cc2)cc1OC	31.7 µM (active)	–
COc1cc(C=O)cc2c1[C@H](COC(N)=O)[C@]1(OC(C)=O)ON2C[C@H]2[C@@H]1N2C(C)=O	–	-15.4%

SMILES	Potency	activity change, negative = inhibition
COP(=O)(OC)SCn1c(=O)oc2cc(Cl)cnc21	31.7 µM (active)	–
OC(c1ccc(Cl)cc1)(c1ccc(Cl)cc1)C(Cl)(Cl)Cl	5.03 µM (active)	–
CS(=O)(=O)c1ccc(C(=O)C2C(=O)CCCC2=O)c([N+](=O)[O-])c1	31.4 µM (active)	–
CC1(C)C(/C=C(\Cl)C(F)(F)F)C1C(=O)OC(C#N)c1cccc(Oc2ccccc2)c1 (stereo not given)	8.09 µM (active)	–
Cl/C=C\CCl	–	-9.75%
Nc1ccc([N+](=O)[O-])cc1Cl	–	10.8%
Clc1ccc(C(c2ccc(Cl)cc2)C(Cl)(Cl)Cl)cc1	2.26 µM (active) and 10 µM (active) and 3.89 µM (active)	–
N#Cc1ccccc1Cl	–	-4.34%
Clc1ccc(Oc2ccccc2)cc1	–	-26.3%
Cn1cc(C2=C(c3cn(C4CCN(Cc5ccccn5)CC4)c4ccccc34)C(=O)NC2=O)c2ccccc21	3.09 µM (active)	–
C=CCC1=C(C)C(OC(=O)C2C(C=C(C)C)C2(C)C)CC1=O (stereo not given)	6.71 µM (active)	–
COCC(=O)N(c1c(C)cccc1C)[C@H](C)C(=O)OC	–	-16.3%
COc1ccc(N)cc1N	41.2 µM (active) and 24.2 µM (active)	–
Cn1[nH]nnc1=S	71 µM (active)	–
O=c1c(C2CC(c3ccc(-c4ccc(Br)cc4)cc3)Cc3ccccc32)c(O)sc2ccccc12 (stereo not given)	5.49 µM (active)	–
CCOP(=O)(NC(C)C)Oc1ccc(SC)c(C)c1 (stereo not given)	11.9 µM (active)	–
CC(=O)C(Cl)(Cl)Cl	15.3 µM (active)	–
CCOP(=S)(OCC)SCCS(=O)(=O)CC	0.894 µM (active)	–
CCCCCCCCCCCCBr	–	-8.07%
ClC1=C(Cl)[C@]2(Cl)[C@@H]3[C@@H](Cl)[C@H](Cl)C[C@@H]3[C@@]1(Cl)C2(Cl)Cl	–	2.3%
